# Measured values reported in PubChem BioAssay AID1159580 (chemical genetic matrix, 2015).
# The whole screen tested about 5,500 compounds, of which about 2,000 (36%) were called active. About 18% were inconclusive and are not listed. The list shows a part of the results. Values without a mark were called inactive. Cut-off read from the data, not from the text of the source: active = normalized growth mostly below about 0.91 (no sharp cut-off); inconclusive = no clear call, values can overlap the other calls; inactive = mostly above about 0.92.
# Experiment: chemical genetic growth profiling, strain panel (AID 1159580);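 note: tested at 20 µM; growth read once vehicle control cultures reached saturation at 30 °C; 1 = growth at the plate median or of vehicle wells; lower values mean less growth of the strain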
# Details: S. cerevisiae deletion strains, growth OD
# [1] = locus YMR307W, strain GAS1, active compounds read low
compound,measurement,setting,value
Nc1nc2ccc(Cl)cc2c2nc(-c3ccco3)nn12,normalized growth,"locus YAL040C, strain CLN3, active compounds read low",0.734 (active)
same,normalized growth,"locus YCL061C, strain MRC1 (second series), active compounds read low",0.988
same,normalized growth,"locus YDR363W, strain ESC2, active compounds read low",0.926
same,normalized growth,"locus YER002W, strain NOP16, active compounds read low",0.74 (active)
same,normalized growth,[1],0.969
same,normalized growth,"locus YNL128W, strain TEP1, active compounds read low",0.632 (active)
same,normalized growth,"locus YNL175C, strain NOP13, active compounds read low",0.664 (active)
same,normalized growth,"locus YNL197C, strain WHI3, active compounds read low",0.81 (active)
same,normalized growth,"locus YNL224C, strain SQS1, active compounds read low",0.729 (active)
same,normalized growth,"locus YOR083W, strain WHI5 (second series), active compounds read low",0.473 (active)
same,normalized growth,"locus YPL055C, strain LGE1, active compounds read low",0.909
CC(=O)O[C@@](C)(CCC=C(C)C)C1CC=C(C)CC1 (stereo partly specified),normalized growth,"locus YAL013W, strain DEP1, active compounds read low",1.02
same,normalized growth,"locus YAL021C, strain ccr4, active compounds read low",1.01
same,normalized growth,"locus YAL026C, strain drs2, active compounds read low",0.989
same,normalized growth,"locus YAL030W, strain snc1, active compounds read low",0.987
same,normalized growth,"locus YBL061C, strain skt5, active compounds read low",0.979
same,normalized growth,"locus YBR009C, strain hhf1, active compounds read low",1.01
same,normalized growth,"locus YBR021W, strain FUR4, active compounds read low",1.03
same,normalized growth,"locus YBR023C, strain chs3, active compounds read low",0.986
same,normalized growth,"locus YBR171W, strain sec66, active compounds read low",0.981
same,normalized growth,"locus YBR229C, strain ROT2, active compounds read low",1.02
same,normalized growth,"locus YBR231C, strain swc5, active compounds read low",0.996
same,normalized growth,"locus YBR279W, strain paf1, active compounds read low",0.987
same,normalized growth,"locus YCL011C, strain gbp2, active compounds read low",0.983
same,normalized growth,"locus YCL016C, strain dcc1, active compounds read low",0.996
same,normalized growth,"locus YCL029C, strain bik1, active compounds read low",0.992
same,normalized growth,"locus YCL069W, strain vba3, active compounds read low",0.983
same,normalized growth,"locus YCR088W, strain abp1, active compounds read low",0.983
same,normalized growth,"locus YDL005C, strain med2, active compounds read low",0.978
same,normalized growth,"locus YDL035C, strain GPR1, active compounds read low",1.01
same,normalized growth,"locus YDL040C, strain nat1, active compounds read low",0.988
same,normalized growth,"locus YDL074C, strain BRE1, active compounds read low",1.03
same,normalized growth,"locus YDL101C, strain DUN1, active compounds read low",1.03
same,normalized growth,"locus YDL185W, strain tfp1, active compounds read low",0.988
same,normalized growth,"locus YDL192W, strain arf1, active compounds read low",1
same,normalized growth,"locus YDR001C, strain nth1, active compounds read low",0.991
same,normalized growth,"locus YDR069C, strain doa4, active compounds read low",0.966
same,normalized growth,"locus YDR101C, strain arx1, active compounds read low",0.97
same,normalized growth,"locus YDR137W, strain rgp1, active compounds read low",0.976
same,normalized growth,"locus YDR159W, strain sac3, active compounds read low",0.982
same,normalized growth,"locus YDR162C, strain NBP2, active compounds read low",1.05
same,normalized growth,"locus YDR195W, strain ref2",0.982
same,normalized growth,"locus YDR297W, strain sur2, active compounds read low",0.974
same,normalized growth,"locus YDR318W, strain mcm21, active compounds read low",0.997
same,normalized growth,"locus YDR334W, strain swr1, active compounds read low",0.985
same,normalized growth,"locus YDR335W, strain msn5, active compounds read low",0.986
same,normalized growth,"locus YDR388W, active compounds read low",0.994
same,normalized growth,"locus YDR392W, strain spt3, active compounds read low",0.973
same,normalized growth,"locus YDR502C, strain sam2, active compounds read low",0.978
same,normalized growth,"locus YEL003W, strain gim4, active compounds read low",0.993
same,normalized growth,"locus YEL037C, strain rad23, active compounds read low",0.991
same,normalized growth,"locus YEL061C, strain CIN8 (second series), active compounds read low",0.978
same,normalized growth,"locus YEL061C, strain CIN8, active compounds read low",1.02
same,normalized growth,"locus YER015W, strain faa2, active compounds read low",0.994
same,normalized growth,"locus YER016W, strain bim1, active compounds read low",0.992
same,normalized growth,"locus YER110C, active compounds read low",0.985
same,normalized growth,"locus YER111C, strain swi4, active compounds read low",0.981
same,normalized growth,"locus YER155C, strain BEM2 (second series), active compounds read low",1.01
same,normalized growth,"locus YER155C, strain BEM2, active compounds read low",1.02
same,normalized growth,"locus YER167W, strain BCK2, active compounds read low",1
same,normalized growth,"locus YFR010W, strain ubp6, active compounds read low",0.973
same,normalized growth,"locus YGL078C, strain dbp3, active compounds read low",0.995
same,normalized growth,"locus YGL086W, strain mad1, active compounds read low",0.991
same,normalized growth,"locus YGL167C, strain pmr1, active compounds read low",0.991
same,normalized growth,"locus YGL173C, strain kem1, active compounds read low",0.984
same,normalized growth,"locus YGL227W, strain vid30, active compounds read low",0.986
same,normalized growth,"locus YGL240W, strain doc1, active compounds read low",0.992
same,normalized growth,"locus YGL248W, strain PDE1, active compounds read low",1.05
same,normalized growth,"locus YGL253W, strain hxk2, active compounds read low",0.987
same,normalized growth,"locus YGR078C, strain PAC10, active compounds read low",1.05
same,normalized growth,"locus YGR135W, strain pre9, active compounds read low",1.02
same,normalized growth,"locus YGR229C, strain SMI1, active compounds read low",0.998
same,normalized growth,"locus YGR252W, strain gcn5, active compounds read low",1.01
same,normalized growth,"locus YHR013C, strain ard1, active compounds read low",1
same,normalized growth,"locus YHR027C, strain rpn1, active compounds read low",0.983
same,normalized growth,"locus YHR030C, strain SLT2, active compounds read low",1.02
same,normalized growth,"locus YHR079C, strain IRE1 (second series), active compounds read low",0.985
same,normalized growth,"locus YHR094C, strain hxt1, active compounds read low",1
same,normalized growth,"locus YHR129C, strain ARP1, active compounds read low",1.02
same,normalized growth,"locus YHR142W, strain chs7, active compounds read low",0.999
same,normalized growth,"locus YHR200W, strain rpn10, active compounds read low",0.992
same,normalized growth,"locus YIL066C, strain RNR3, active compounds read low",1.04
same,normalized growth,"locus YIL073C, strain SPO22, active compounds read low",1
same,normalized growth,"locus YIL125W, strain kgd1, active compounds read low",1
same,normalized growth,"locus YIR030C, strain dcg1, active compounds read low",0.992
same,normalized growth,"locus YJL092W, strain hpr5, active compounds read low",0.988
same,normalized growth,"locus YJL095W, strain BCK1 (second series), active compounds read low",0.998
same,normalized growth,"locus YJL095W, strain BCK1, active compounds read low",1.06
same,normalized growth,"locus YJL115W, strain asf1, active compounds read low",0.989
same,normalized growth,"locus YJL129C, strain trk1, active compounds read low",0.981
same,normalized growth,"locus YJL134W, strain LCB3, active compounds read low",1.01
same,normalized growth,"locus YJL154C, strain vps35, active compounds read low",0.984
same,normalized growth,"locus YJL164C, strain tpk1, active compounds read low",0.994
same,normalized growth,"locus YJL166W, strain qcr8, active compounds read low",0.983
same,normalized growth,"locus YJL168C, strain set2, active compounds read low",0.999
same,normalized growth,"locus YJL187C, strain SWE1 (second series), active compounds read low",1.04
same,normalized growth,"locus YJL187C, strain SWE1, active compounds read low",0.991
same,normalized growth,"locus YJR043C, strain POL32, active compounds read low",1.04
same,normalized growth,"locus YKL009W, strain mrt4, active compounds read low",0.962
same,normalized growth,"locus YKL068W, active compounds read low",0.997
same,normalized growth,"locus YKL085W, strain MDH1 (second series), active compounds read low",0.994
same,normalized growth,"locus YKL085W, strain MDH1, active compounds read low",0.994
same,normalized growth,"locus YKL160W, strain elf1, active compounds read low",0.993
same,normalized growth,"locus YKL190W, strain CNB1, active compounds read low",1.01
same,normalized growth,"locus YKR001C, strain vps1, active compounds read low",0.987
same,normalized growth,"locus YKR026C, strain gcn3, active compounds read low",0.99
same,normalized growth,"locus YKR091W, strain srl3, active compounds read low",0.982
same,normalized growth,"locus YLL001W, strain dnm1, active compounds read low",0.993
same,normalized growth,"locus YLL026W, active compounds read low",0.985
same,normalized growth,"locus YLL041C, strain sdh2, active compounds read low",1.01
same,normalized growth,"locus YLR027C, strain aat2, active compounds read low",0.985
same,normalized growth,"locus YLR039C, strain RIC1, active compounds read low",1.05
same,normalized growth,"locus YLR058C, strain SHM2, active compounds read low",1.04
same,normalized growth,"locus YLR102C, strain apc9, active compounds read low",0.986
same,normalized growth,"locus YLR221C, strain rsa3, active compounds read low",0.972
same,normalized growth,"locus YLR258W, strain gsy2, active compounds read low",1.01
same,normalized growth,"locus YLR262C, strain YPT6 (second series), active compounds read low",0.959
same,normalized growth,"locus YLR262C, strain YPT6, active compounds read low",1.04
same,normalized growth,"locus YLR268W, strain sec22, active compounds read low",1
same,normalized growth,"locus YLR320W, strain mms22, active compounds read low",0.975
same,normalized growth,"locus YLR330W, strain CHS5, active compounds read low",1.03
same,normalized growth,"locus YLR342W, strain FKS1 (second series), active compounds read low",1.09
same,normalized growth,"locus YLR342W, strain FKS1, active compounds read low",0.974
same,normalized growth,"locus YLR357W, strain rsc2, active compounds read low",0.951
same,normalized growth,"locus YLR370C, strain arc18, active compounds read low",0.983
same,normalized growth,"locus YLR371W, strain rom2, active compounds read low",0.997
same,normalized growth,"locus YLR384C, strain iki3, active compounds read low",0.973
same,normalized growth,"locus YLR418C, strain cdc73, active compounds read low",0.988
same,normalized growth,"locus YML016C, strain PPZ1, active compounds read low",1.02
same,normalized growth,"locus YML032C, strain rad52, active compounds read low",1.01
same,normalized growth,"locus YML120C, strain ndi1, active compounds read low",0.985
same,normalized growth,"locus YML124C, strain tub3, active compounds read low",0.992
same,normalized growth,"locus YMR058W, strain fet3, active compounds read low",0.995
same,normalized growth,"locus YMR078C, strain ctf18, active compounds read low",0.971
same,normalized growth,"locus YMR125W, strain sto1, active compounds read low",0.983
same,normalized growth,"locus YMR129W, active compounds read low",1
same,normalized growth,"locus YMR205C, strain PFK2, active compounds read low",0.988
same,normalized growth,"locus YMR223W, strain ubp8, active compounds read low",1.04
same,normalized growth,"locus YMR231W, strain pep5, active compounds read low",0.994
same,normalized growth,"locus YMR263W, strain SAP30, active compounds read low",1.04
same,normalized growth,[1],1.11
same,normalized growth,"locus YNL067W, strain RPL9B, active compounds read low",1.04
same,normalized growth,"locus YNL071W, strain lat1, active compounds read low",0.99
same,normalized growth,"locus YNL153C, strain GIM3, active compounds read low",1.04
same,normalized growth,"locus YNL209W, strain ssb2, active compounds read low",0.984
same,normalized growth,"locus YNL233W, strain BNI4, active compounds read low",1.04
same,normalized growth,"locus YNL248C, strain rpa49, active compounds read low",0.975
same,normalized growth,"locus YNL250W, strain rad50, active compounds read low",1.01
same,normalized growth,"locus YNL271C, strain bni1, active compounds read low",0.998
same,normalized growth,"locus YNL298W, strain CLA4, active compounds read low",0.996
same,normalized growth,"locus YNL307C, strain MCK1, active compounds read low",0.996
same,normalized growth,"locus YNL322C, strain KRE1 (second series), active compounds read low",0.99
same,normalized growth,"locus YNR049C, strain mso1, active compounds read low",1
same,normalized growth,"locus YNR052C, strain pop2, active compounds read low",0.995
same,normalized growth,"locus YOL006C, strain TOP1, active compounds read low",1.14
same,normalized growth,"locus YOL012C, strain htz1",0.898
same,normalized growth,"locus YOL147C, strain pex11, active compounds read low",0.984
same,normalized growth,"locus YOR001W, strain rrp6, active compounds read low",0.973
same,normalized growth,"locus YOR061W, strain CKA2, active compounds read low",1.03
same,normalized growth,"locus YOR069W, strain VPS5, active compounds read low",1.01
same,normalized growth,"locus YOR070C, strain gyp1, active compounds read low",0.982
same,normalized growth,"locus YOR080W, strain dia2, active compounds read low",0.991
same,normalized growth,"locus YOR083W, strain WHI5, active compounds read low",0.999
same,normalized growth,"locus YOR106W, strain vam3, active compounds read low",0.975
same,normalized growth,"locus YOR136W, strain idh2, active compounds read low",0.988
same,normalized growth,"locus YOR144C, strain elg1, active compounds read low",0.983
same,normalized growth,"locus YOR184W, strain ser1, active compounds read low",0.962
same,normalized growth,"locus YOR265W, strain rbl2, active compounds read low",1
same,normalized growth,"locus YOR270C, strain vph1, active compounds read low",0.915
same,normalized growth,"locus YOR290C, strain snf2, active compounds read low",0.989
same,normalized growth,"locus YOR316C, strain cot1, active compounds read low",1.01
same,normalized growth,"locus YPL051W, strain arl3, active compounds read low",1.01
same,normalized growth,"locus YPL078C, strain atp4, active compounds read low",1.02
same,normalized growth,"locus YPL106C, strain sse1, active compounds read low",1
same,normalized growth,"locus YPL240C, strain hsp82, active compounds read low",0.974
same,normalized growth,"locus YPL241C, strain CIN2, active compounds read low",1.01
same,normalized growth,"locus YPR119W, strain clb2, active compounds read low",0.997
same,normalized growth,"locus YPR141C, strain kar3, active compounds read low",0.997
same,normalized growth,"locus YPR163C, strain tif3, active compounds read low",1
same,normalized growth,"locus YPR167C, strain met16, active compounds read low",1
same,normalized growth,"strain wtn01, active compounds read low",0.987
